In the library only some 3% were active in any assay of this set; here they are far more common.
Glyco luc inh – N-linked glycosylation inhibition | D54 ERlucT glycosylation luciferase reporter, 24 h; percent of 100 nM tunicamycin response | reporter increase, % at 12.5 µM | hit rate 0.23% among 360,000;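 active = mean luciferase reporter signal, scaled so untreated is 0 and the glycosylation-blocking control 100, at or above a set limit in every replicate; inconclusive = mean reaches the limit but not every replicate does; inactive = mean below the limit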;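 note: luciferase carries N-glycosylation sites so blocking glycosylation raises the light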
esBAF inh – blocks esBAF chromatin remodeling in mouse ES cells; Bmi1-luciferase knock-in reporter, 24 h; 100% = twice the neutral-well signal; reporter increase, % at 12.5 µM; hit rate 2% among 350,000; AID 602393; in the data active = activation above about 40%; inconclusive = no clear call, values can overlap the other calls;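 note: a rise in the Bmi1 reporter signal indicates esBAF inhibition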
Vif imaging – HIV Vif inhibition; HEK293T cells, Vif self-association by quenched fluorescence, imaging, 24 h; inhibition, % at 7.49 µM; hit rate 0.35% among 340,000; AID 602346; in the data active = inhibition above about 50%, passing the limit was not always enough; inconclusive = no clear call, values can overlap the other calls; inactive = below about 31%
Wnt bcat act – activates Wnt/beta-catenin signaling in a reporter cell assay. hit rate 1.2% among 300,000. activator, plate reader. activation, % at 9.35 µM; in the data active = activation above about 30%, passing the limit was not always enough; inconclusive = no clear call, values can overlap the other calls
PfHsp90 yeast 2 – reduces growth (ATP signal) of yeast expressing P. falciparum Hsp90. S. cerevisiae expressing PfHsp90, BacTiter-Glo ATP, 48 h; yeast lacking PDR1 and PDR3 efflux regulators. inhibition, % at 9.4 µM. hit rate 0.32% among 310,000;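 active = every replicate shows inhibition above about 80%, whatever the replicate mean, limit read from the data; inconclusive = mean inhibition reaches the set limit but some replicate falls short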
MITF act – MITF TRPM1 promoter activation in melanoma cells; AID 588334; activation, % at 12.5 µM; hit rate 0.75% among 300,000; SK-MEL-5 TRPM1-promoter luciferase, 24 h; % of positive control, neutral wells = 0;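 active = mean activation of at least 80% with every replicate also reaching 80%; inconclusive = mean reaches 80% but some replicate falls short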
Of the large screens only hits and unclear results are named; the others gave an inactive call.

Cc1noc(C)c1S(=O)(=O)N(C)C[C@H]1OCCCC[C@H](C)Oc2ccc(NC(=O)CCCN(C)C)cc2C(=O)N([C@H](C)CO)C[C@H]1C	none (no result: Glyco luc inh, Vif imaging, Wnt bcat act, PfHsp90 yeast 2, MITF act)
Cc1nc(CCNC(=O)Cc2ccc(Cl)cc2)cs1	none (no result: MITF act)
CC(C)CC(=O)Nc1ccc2oc(-c3cccnc3)nc2c1	esBAF inh 50.5 (no result: Wnt bcat act)
NC(N)=N/N=C/c1ccccc1	none (no result: esBAF inh)
Oc1ccccc1C=NNC(=S)NC1CC2C=CC1C2 (stereo not drawn)	esBAF inh 70 (no result: PfHsp90 yeast 2, MITF act)
CN1CCN(C(=O)c2ccc(-c3cccs3)s2)CC1	Wnt bcat act 36.0 (no result: esBAF inh, MITF act)
O=C1CN(c2nc(-c3cccs3)nc3sc4c(c23)CCCC4)CCN1	none (no result: esBAF inh)
CC1CCN(CCOCCSc2ccc(Cl)cc2)CC1	none (no result: esBAF inh)
CN(CC12CC3CC(CC(C3)C1)C2)C(=O)c1ccco1	none
CCCc1nnc(NS(=O)(=O)c2ccccc2)s1	none
O=C(Nc1ccc(Cl)cc1)Nc1ccccc1C(=O)NCc1ccco1	Wnt bcat act 40.2 (no result: Vif imaging)
Cc1ccc(-c2nc3ccccn3c2NCc2ccc3c(c2)OCO3)cc1	esBAF inh 44, Wnt bcat act inconclusive
Cc1occc1C(=O)NNC(=O)c1ccccc1F	Wnt bcat act 37 (no result: esBAF inh)
COc1ccccc1-c1cc(C(=O)NCCc2ccccc2)no1	esBAF inh 60 (no result: PfHsp90 yeast 2, MITF act)
Clc1ccc(C=NNc2ccccn2)c(Cl)c1	esBAF inh 43
O=C(Nc1cccnc1)c1cc(-c2ccc(Cl)cc2Cl)on1	Wnt bcat act 43
COc1cccc(CCNC(=O)c2cc(COc3cccc(OC)c3)on2)c1	none (no result: esBAF inh, PfHsp90 yeast 2, MITF act)
Cc1ccc2c(c1)N(CC(=O)NC1CCCCC1)C(=O)c1cccnc1O2	none
O=C(NCCc1ccc(F)cc1)Nc1ccc2c(c1)OCO2	Wnt bcat act 48 (no result: esBAF inh)
CCN(c1ccccc1)c1nc2ccsc2c(=O)s1	none (no result: Wnt bcat act)
O=C(N/N=C/c1ccc(O)c(O)c1)NC12CC3CC(CC(C3)C1)C2	none
Cc1ccccc1Nc1nc(N)nc(-c2oc3ccccc3c2C)n1	Wnt bcat act 47 (no result: esBAF inh, MITF act)
Cn1nnc(NC(=O)C(c2ccccc2)c2ccccc2)n1	Wnt bcat act 40 (no result: PfHsp90 yeast 2)
O=C(NCCSCc1ccco1)Nc1ccc(Cl)cc1	esBAF inh 63.5 (no result: MITF act)
c1ccc(-c2ccc(OCCCn3cncn3)cc2)cc1	esBAF inh 50.7, Wnt bcat act 35.4
Cc1nc2sc3c(c2c(=O)o1)CCC3	none (no result: Wnt bcat act, MITF act)
CCOc1ccc2oc(C(=O)Nc3ccc4c(c3)OCO4)c(C)c2c1	MITF act 89.8 (no result: esBAF inh)
Cc1ccc(N2CSC3=C(C#N)C(c4cccs4)CC(=O)N3C2)cc1 (stereo not drawn)	esBAF inh 54.4
CC1CCC(=NNC(=O)Cc2ccccc2)CC1 (stereo not drawn)	none
Fc1cccc(/C=N/Nc2nc3ccccc3[nH]2)c1	none (no result: Glyco luc inh, esBAF inh, Vif imaging, PfHsp90 yeast 2, MITF act)
O=C(COc1ncnc2ccccc12)Nc1cccc([N+](=O)[O-])c1	none (no result: esBAF inh)
CCn1c(CNC(=O)c2ccccc2F)nnc1SCC(=O)NC1CCCCC1	none (no result: Wnt bcat act)
O=[N+]([O-])c1ccc(-c2cn3ccccc3n2)cc1	Wnt bcat act 34.5 (no result: esBAF inh, PfHsp90 yeast 2, MITF act)
CCOC(=O)c1ccc(NC(=O)CNC(=O)C23CC4CC(CC(C4)C2)C3)cc1	none (no result: Wnt bcat act)
Cc1ccc(C2N(c3cccc(Cl)c3)C(=O)N3CCCN23)cc1 (stereo not drawn)	none (no result: esBAF inh)
CC1CCC(N(C(=O)c2csnn2)C(C(=O)NC(C)(C)C)c2cccnc2)CC1 (stereo not drawn)	none (no result: esBAF inh, MITF act)
CC1(C)CC(=O)C(/C=N/n2c(C(F)(F)F)nc3ccccc3c2=O)=C(O)C1	Vif imaging 85.5 (no result: PfHsp90 yeast 2)
CC(C)C[C@H](NC(=O)C1CC(=O)N(c2ccc3c(c2)OCO3)C1)C(=O)NC1CCCC1 (stereo partly drawn)	none
Oc1ccccc1-c1cc(-c2ccc(F)cc2)n[nH]1	Wnt bcat act 53.4
O=C(Nc1ccc(-c2nc3ncccc3o2)cc1)c1ccc(Br)o1	none (no result: Vif imaging)
O=C(Cc1ccc2c(c1)CCCC2)Nc1ccccc1Br	none
CC(C)(C)c1cc(NC(=O)Nc2ccccc2)no1	Wnt bcat act 41, MITF act 113

Screening data: PubChem, Broad Institute
